# From PubChem BioAssay (NCATS)
# Values joined by “and” are separate entries in the source; they are usually repeats but may differ in a detail not shown here. Equal entries are not always repeated. Results filed as inconclusive are left out. A call without a number means that no potency is given here. Active and inactive are the calls of the source. Unless noted, the call rests on the fitted dose curve.
# Experiments:
# [1] = molecular target: Bile acid receptor (Homo sapiens) (UniProt Q96RI1); assay: qHTS assay for small molecule antagonists of farnesoid X receptor signaling (AID 588526); further: potency means the concentration at half of the fitted maximal effect
# Chain of Bile acid receptor (Homo sapiens) (Q96RI1 whole entry, looked up): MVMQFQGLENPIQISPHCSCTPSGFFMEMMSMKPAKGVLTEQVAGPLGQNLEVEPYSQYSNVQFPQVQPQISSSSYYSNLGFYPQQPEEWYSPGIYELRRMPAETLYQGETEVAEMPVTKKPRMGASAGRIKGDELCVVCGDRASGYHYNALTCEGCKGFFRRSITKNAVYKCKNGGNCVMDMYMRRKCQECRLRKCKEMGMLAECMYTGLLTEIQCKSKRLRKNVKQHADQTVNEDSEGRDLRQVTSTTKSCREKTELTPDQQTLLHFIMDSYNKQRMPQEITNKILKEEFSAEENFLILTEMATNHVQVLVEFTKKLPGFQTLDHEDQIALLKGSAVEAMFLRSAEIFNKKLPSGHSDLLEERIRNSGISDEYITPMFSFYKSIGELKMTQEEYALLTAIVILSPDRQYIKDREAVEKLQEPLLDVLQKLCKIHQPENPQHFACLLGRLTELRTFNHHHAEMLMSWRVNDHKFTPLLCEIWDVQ
# Procedure, shortened: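 Beta-lactamase reporter antagonist mode: HEK293T FXR-UAS-bla cells, titrated compound, CDCA stimulation, 16 h 37 C, CCF4 dye 2 h RT. Data normalized to CDCA 50 uM and DMSO; Hill-fit IC50.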
# [2] = molecular target: Peroxisome proliferator-activated receptor gamma (Homo sapiens) (UniProt P37231); assay: qHTS assay for small molecule agonists of peroxisome proliferator-activated receptor gamma signaling (AID 588536; active means well fitted curve in the direction sought with a large enough effect in the signal ratio, with a control signal flat, not every such curve was filed as active; the % refers to the signal ratio)
# Chain of Peroxisome proliferator-activated receptor gamma (Homo sapiens) (P37231 whole entry, looked up): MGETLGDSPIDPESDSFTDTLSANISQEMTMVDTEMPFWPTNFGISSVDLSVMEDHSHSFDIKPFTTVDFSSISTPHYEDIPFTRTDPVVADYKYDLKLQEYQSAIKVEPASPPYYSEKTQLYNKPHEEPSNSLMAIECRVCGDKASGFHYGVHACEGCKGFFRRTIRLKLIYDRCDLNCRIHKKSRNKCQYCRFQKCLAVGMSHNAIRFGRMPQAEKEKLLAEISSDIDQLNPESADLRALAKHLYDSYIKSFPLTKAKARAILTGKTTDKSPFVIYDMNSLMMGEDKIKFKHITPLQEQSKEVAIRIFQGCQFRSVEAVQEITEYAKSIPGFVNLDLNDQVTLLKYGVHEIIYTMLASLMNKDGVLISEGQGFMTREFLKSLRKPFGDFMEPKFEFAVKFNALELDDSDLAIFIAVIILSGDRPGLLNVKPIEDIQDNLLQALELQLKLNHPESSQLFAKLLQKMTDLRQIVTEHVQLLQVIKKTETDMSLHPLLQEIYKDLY
# Procedure, shortened: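 Cells were plated and held 6–6.5 h at 37 C, then compounds were added as a titration series. After a further 16 h, CCF4 dye was loaded for 2 h at room temperature and emission at 460/530 nm recorded.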
# [3] = molecular target: Peroxisome proliferator-activated receptor gamma (Homo sapiens) (UniProt P37231); assay: qHTS assay for small molecule antagonists of peroxisome proliferator-activated receptor gamma signaling (AID 588537; active means well fitted inhibition curve with a large enough effect in the signal ratio, with a control signal flat, not every such curve was filed as active; the % refers to the signal ratio; further: potency means the concentration at half of the fitted maximal effect)
# Procedure, shortened: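 Antagonist-mode β-lactamase reporter screen run as a titration series. HEK293 PPARγ-UAS-bla cells are stimulated with rosiglitazone (50 nM final) for 16 h, then CCF4 is read at 460/530 nm. Data are scaled between DMSO and rosiglitazone and fitted to the Hill equation.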
# [4] = molecular target: Vitamin D3 receptor (Homo sapiens) (UniProt P11473); assay: qHTS assay for small molecule antagonists of vitamin D receptor signaling (AID 588541); further: potency means the concentration at half of the fitted maximal effect
# Procedure, shortened: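 Antagonist-mode beta-lactamase reporter assay: HEK293T VDR-UAS-bla cells were exposed to titrated compound alongside 1-alpha,25-dihydroxyvitamin D3 at 3 nM final for 16 h. Values were normalized to the 50 nM agonist control and DMSO basal, with IC50 and efficacy from Hill equation fits.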
# [5] = molecular target: Vitamin D3 receptor (Homo sapiens) (UniProt P11473); assay: qHTS assay for small molecule agonists of vitamin D receptor signaling (AID 588543)
# Procedure, shortened: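 GeneBLAzer VDR-UAS-bla HEK293T cells in 2% charcoal-stripped FBS medium were dosed with compound titrations for 16 h at 37 °C; CCF4 β-lactamase readout (405 nm ex, 460/530 nm em). EC50 and efficacy from Hill fits, normalized to 50 nM calcitriol (100%) and DMSO (0%).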
# [6] = qHTS assay for small molecule agonists of retinoid X receptor alpha signaling (AID 588544); settings: HEK293T RXRa-UAS-bla, beta-lactamase reporter, 18 h; 530 nm emission
# [7] = molecular target: Glucocorticoid receptor (Homo sapiens) (UniProt P04150); assay: qHTS assay for small molecule agonists of glucocorticoid receptor signaling (AID 588532; active means well fitted curve in the direction sought with a large enough effect in the signal ratio, with a control signal flat; the % refers to the signal ratio); settings: HeLa MMTV-bla, beta-lactamase ratio, agonist, 18 h; stronger effect = higher value; percent of dexamethasone control, DMSO zero
# Chain of Glucocorticoid receptor (Homo sapiens) (P04150 whole entry, looked up): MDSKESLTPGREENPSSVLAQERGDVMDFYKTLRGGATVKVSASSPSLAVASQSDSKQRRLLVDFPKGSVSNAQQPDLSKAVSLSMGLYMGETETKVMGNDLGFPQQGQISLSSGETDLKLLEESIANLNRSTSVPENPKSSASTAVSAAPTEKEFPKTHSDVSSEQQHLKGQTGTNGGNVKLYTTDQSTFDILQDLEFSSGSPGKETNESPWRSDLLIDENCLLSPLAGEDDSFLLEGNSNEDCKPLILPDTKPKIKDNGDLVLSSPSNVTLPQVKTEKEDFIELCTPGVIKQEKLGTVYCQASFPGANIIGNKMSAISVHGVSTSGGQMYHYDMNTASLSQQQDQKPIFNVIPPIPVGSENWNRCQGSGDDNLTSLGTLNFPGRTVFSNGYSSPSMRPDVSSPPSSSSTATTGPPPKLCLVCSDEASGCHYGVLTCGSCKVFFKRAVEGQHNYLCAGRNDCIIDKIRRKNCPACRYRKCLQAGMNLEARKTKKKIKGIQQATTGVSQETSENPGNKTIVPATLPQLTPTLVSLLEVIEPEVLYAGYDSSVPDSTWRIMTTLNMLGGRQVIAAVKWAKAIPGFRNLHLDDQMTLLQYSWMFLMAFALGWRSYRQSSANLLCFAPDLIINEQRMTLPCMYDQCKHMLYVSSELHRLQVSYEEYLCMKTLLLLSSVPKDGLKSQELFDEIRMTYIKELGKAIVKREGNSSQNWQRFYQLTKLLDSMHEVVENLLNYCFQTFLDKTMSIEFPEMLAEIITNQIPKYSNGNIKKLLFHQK
# Procedure, shortened: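 Quantitative HTS using CellSensor MMTV-bla HeLa cells in charcoal/dextran-treated serum; compounds tested up to 92 uM. After 18 h at 37 C, CCF4 dye reported reporter induction.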
# [8] = molecular target: Glucocorticoid receptor (Homo sapiens) (UniProt P04150); assay: qHTS assay for small molecule antagonists of glucocorticoid receptor signaling (AID 588533; active means well fitted inhibition curve with a large enough effect in the signal ratio, with a control signal flat, not every such curve was filed as active; the % refers to the signal ratio;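 further: cells stimulated with 2 nM dexamethasone as agonist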; further: potency means the concentration at half of the fitted maximal effect)
# Procedure, shortened: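 Antagonist-mode qHTS: compound titrations added to GRE-bla HeLa cells, then dexamethasone 2 nM final; 18 h, 37 C. CCF4 FRET fluorescence normalized to dexamethasone and DMSO; IC50 from Hill fit.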
# [9] = qHTS assay for small molecule antagonists of peroxisome proliferator-activated receptor delta signaling (AID 588535; active means well fitted inhibition curve with a large enough effect in the signal ratio, with a control signal flat, not every such curve was filed as active; the % refers to the signal ratio; further: potency means the concentration at half of the fitted maximal effect;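 on max response: cells co-treated with a PPAR-delta agonist as stimulator during compound exposure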); settings: HEK293T PPARd-UAS-bla, beta-lactamase FRET ratio, 18 h; 460 nm channel
# Procedure, shortened: (§1)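 Titrations were run on PPAR-delta-UAS-bla HEK293T cells in charcoal/dextran-stripped serum, incubated 18 h at 37 C. CCF4 fluorescence (460/530 nm) after 2 h RT; Hill equation yields IC50 and maximal response.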
# [10] = molecular target: Peroxisome proliferator-activated receptor delta (Homo sapiens) (UniProt Q03181); assay: as above
# Chain of Peroxisome proliferator-activated receptor delta (Homo sapiens) (Q03181 whole entry, looked up): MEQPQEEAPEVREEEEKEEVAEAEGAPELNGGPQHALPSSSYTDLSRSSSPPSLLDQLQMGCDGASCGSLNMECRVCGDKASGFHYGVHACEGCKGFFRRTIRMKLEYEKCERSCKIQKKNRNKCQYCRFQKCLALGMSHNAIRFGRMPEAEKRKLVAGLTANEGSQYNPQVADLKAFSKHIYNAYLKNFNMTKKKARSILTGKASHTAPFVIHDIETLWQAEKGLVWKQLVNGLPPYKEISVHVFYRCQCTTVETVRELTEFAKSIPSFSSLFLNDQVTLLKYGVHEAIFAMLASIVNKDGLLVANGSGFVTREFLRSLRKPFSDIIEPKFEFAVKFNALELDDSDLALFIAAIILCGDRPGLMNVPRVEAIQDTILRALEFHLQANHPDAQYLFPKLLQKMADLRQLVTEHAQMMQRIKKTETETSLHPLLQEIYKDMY
# Procedure, shortened: as §1
smiles,measurement,setting,value
Cc1cc(=O)n(-c2ccccc2)n1C,Potency,[1],inactive
same,outcome,[2],inactive
same,Potency,[3],inactive
same,Potency,[4],inactive
same,outcome,[5],inactive
same,max response,[6],-30.7%
O=c1ccc2ccccc2o1,Potency,[1],inactive
same,outcome,[2],inactive
same,Potency,[3],inactive
same,max response,[6],-0.417% and -9.49%
C=C(CC)C(=O)c1ccc(OCC(=O)O)c(Cl)c1Cl,activation,[7],-8.92% (inactive)
Oc1c(I)cc(Cl)c2cccnc12,Potency,[8],28.2 µM (active)
same,outcome,[5],inactive
C=CCc1ccc(O)c(OC)c1,max response,[9],11.6% and 2.37%
same,Potency,[10],inactive
same,outcome,[2],inactive
same,Potency,[3],inactive
same,max response,[6],-13.4% and -16.3%
C[C@]12CC[C@@H]3c4ccc(O)cc4CC[C@H]3[C@@H]1CC[C@@H]2O,activation,[7],-6.54% (inactive)
same,Potency,[8],7.08 µM (active)
same,Potency,[3],39.8 µM (active)
same,Potency,[4],inactive
same,outcome,[5],inactive
same,max response,[6],6.82%
CC/C(=C(/CC)c1ccc(O)cc1)c1ccc(O)cc1,Potency,[1],44.7 µM (active) and 39.8 µM (active)
same,activation,[7],-20.1% (inactive)
same,Potency,[4],inactive
same,outcome,[5],inactive
same,max response,[6],-0.375%
CCCCCCc1ccc(O)cc1O,activation,[7],-1.17% (inactive) and 14.5% (inactive)
same,Potency,[8],inactive
same,outcome,[2],inactive
same,Potency,[4],inactive
same,outcome,[5],inactive
same,max response,[6],-14.8% and 0.183%
COc1cccc2c1C(=O)c1c(O)c3c(c(O)c1C2=O)C[C@@](O)(C(C)=O)C[C@@H]3O[C@H]1C[C@H](N)[C@H](O)[C@H](C)O1,Potency,[4],8.91 µM (active)
Oc1ccc(O)cc1,activation,[7],-0.636% (inactive)
CC(O)C(=O)O (stereo unspecified),Potency,[1],inactive
same,max response,[9],-0.0545%
same,Potency,[10],inactive
same,Potency,[4],inactive
same,outcome,[5],inactive
same,max response,[6],-16.3%
COc1cccc2c1C(=O)c1c(O)c3c(c(O)c1C2=O)C[C@@](O)(C(=O)CO)C[C@@H]3O[C@H]1C[C@H](N)[C@H](O)[C@H](C)O1,max response,[9],-92.6%
same,Potency,[10],1.41 µM (active)
same,outcome,[5],inactive
